Experiment in all cases: NCI-60 one-dose screen, 48 h (100 = growth as untreated, 0 = no growth, -100 = all killed)
One test has as its system K-562 leukemia. The note with it: 10 µM unless noted.
The next test relates to MALME-3M melanoma. The note with it: 10 µM unless noted.
Another test deals with MDA-MB-231 breast. The conditions noted are these: 10 µM unless noted.
For the next test, the system named is RXF 393 renal. The conditions noted are these: 10 µM unless noted.
The subject of a further test is SF-268 CNS. The conditions noted are these: 10 µM unless noted.
Another test deals with SF-295 CNS. The note with it: 10 µM unless noted.
For the next test, the system named is SF-539 CNS. The note with it: 10 µM unless noted.
In a further test the test system is UACC-257 melanoma. The note with it: 10 µM unless noted.
A further test has as its system M14 melanoma. The conditions noted are these: 10 µM unless noted.
The next test relates to HCT-15 colon. The note with it: 10 µM unless noted.
A further test concerns HT29 colon. The note with it: 10 µM unless noted.
The test system of a further test is SNB-75 CNS. The note with it: 10 µM unless noted.
The subject of another test is SNB-19 CNS. The note with it: 10 µM unless noted.
For a further test, the system named is U251 CNS. The conditions noted are these: 10 µM unless noted.
For the next test, the system named is PC-3 prostate. The conditions noted are these: 10 µM unless noted.
The subject of a further test is UACC-62 melanoma. The conditions noted are these: 10 µM unless noted.
The subject of the next test is LOX IMVI melanoma. The note with it: 10 µM unless noted.
A further test relates to SK-MEL-28 melanoma. The note with it: 10 µM.
For another test, the system named is SK-MEL-2 melanoma. The note with it: 10 µM unless noted.
The subject of another test is SK-MEL-5 melanoma. The conditions noted are these: 10 µM unless noted.

Consider nine molecules from PubChem BioAssay (NCI).

Structures are written as SMILES. Compounds without any hit were thinned out: in the full panel of roughly 83,000, 20% have a hit.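 Cells were grown in 96-well plates and exposed to the test compound at a single concentration for 48 hours; results are reported as percent growth, with values below 10 considered active.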 Unmarked numbers belong to inactive results. The source made the active and inactive calls.

`O=C1c2cc(I)ccc2Oc2cc([N+](=O)[O-])ccc2N1c1ccc(Cl)cc1F`: the growth with K-562 leukemia is 49.4%; with MALME-3M melanoma it was 84.9%; with MDA-MB-231 breast it was 78.4%; in the test on RXF 393 renal it was 99%; with SF-268 CNS it was 79.1%; with SF-295 CNS it was 92%. In addition, the growth was 92.8% in the test on SF-539 CNS; 94.1% in the test on UACC-257 melanoma; 97.7% in the test with M14 melanoma; 57.4% in the test with HCT-15 colon; 83.9% with HT29 colon; 75.4% in the test with SNB-75 CNS. The growth with SNB-19 CNS is 90.5%; in the test with U251 CNS, 79.3%; with PC-3 prostate it was 78.7%; in the test with UACC-62 melanoma, 76.8%; in the test on LOX IMVI melanoma, 86.7%; in the test with SK-MEL-28 melanoma it was 97.3%. In addition, the growth in the test with SK-MEL-2 melanoma is 85.4%.
Consider `O=c1c2cc(F)ccc2sc2c(NCCCNCCO)nc3ccc(Cl)cc3c12`, for which the growth in the test on K-562 leukemia is -25.8% (active); in the test on MALME-3M melanoma it was 106%; with MDA-MB-231 breast it was 22.5%; in the test with RXF 393 renal it was 61.1%; with SF-268 CNS, 47.9%; with SF-295 CNS, 91.3%. Moreover, the growth is 84.8% in the test with SF-539 CNS; 97.9% in the test with UACC-257 melanoma; 33.4% with M14 melanoma; 51.2% in the test with HCT-15 colon; -48.6% (active) in the test on HT29 colon; 46.1% in the test with SNB-75 CNS. Besides, the growth in the test on SNB-19 CNS was 76.5%; with U251 CNS it was 33%; in the test on PC-3 prostate, 50.7%; in the test on UACC-62 melanoma, 91.6%; in the test with LOX IMVI melanoma it was 14.6%; in the test on SK-MEL-28 melanoma, 99.9%. Also, in the test on SK-MEL-2 melanoma, the growth was 105%.
For the molecule `COc1ccc(Br)c(/C=C2\SC(=Nc3ccc(O)cc3)NC2=O)c1`, the growth in the test with K-562 leukemia was 84.4%; in the test on MALME-3M melanoma it was 89.6%; in the test on MDA-MB-231 breast, 108%; in the test on RXF 393 renal, 83.7%; with SF-268 CNS, 74%; in the test on SF-295 CNS it was 98.3%. Besides, the growth was 85.4% in the test on SF-539 CNS; 102% in the test on UACC-257 melanoma; 97.8% with M14 melanoma; 79.3% in the test on HCT-15 colon; 113% in the test on HT29 colon; 72.2% in the test on SNB-75 CNS. The growth with SNB-19 CNS was 85.5%; in the test with U251 CNS it was 86.6%; with SK-MEL-5 melanoma it was 90.3%; with UACC-62 melanoma, 89.5%; in the test on LOX IMVI melanoma, 91.2%; in the test on SK-MEL-28 melanoma, 101%. Moreover, in the test on SK-MEL-2 melanoma, the growth was 96.2%.
As for `COc1ccc(CSc2nnc(SCC(=O)Nc3ccc(Cl)cc3)s2)cc1`, the growth was 15.6% in the test with K-562 leukemia; 121% with MALME-3M melanoma; 72.1% with MDA-MB-231 breast; 104% in the test on RXF 393 renal; 70.5% in the test with SF-268 CNS; -12.6% (active) in the test on SF-295 CNS. Also, the growth in the test with SF-539 CNS is 86.6%; in the test on UACC-257 melanoma it was 99%; in the test on M14 melanoma it was 39.9%; in the test with HCT-15 colon, 48.1%; with HT29 colon, 98.5%; with SNB-75 CNS, 93.2%. Besides, the growth in the test on SNB-19 CNS was 90.9%; in the test on PC-3 prostate, 58.6%; with UACC-62 melanoma, 18.2%; in the test on LOX IMVI melanoma, 46.8%; with SK-MEL-28 melanoma it was 87.2%; in the test with SK-MEL-2 melanoma, 124%.
In the case of `Cc1nc(Nc2ccccn2)sc1C(=O)/C=C/c1ccc(Cl)cc1`, the growth in the test on K-562 leukemia was 8.43% (active); in the test on MALME-3M melanoma, 50.3%; with MDA-MB-231 breast, 20.4%; in the test with RXF 393 renal it was 20.2%; in the test on SF-268 CNS, 19.9%; with SF-295 CNS, 4.33% (active). For the same molecule, the growth in the test with SF-539 CNS is -8.91% (active); in the test with UACC-257 melanoma, 41.8%; with M14 melanoma, 11.6%; in the test on HCT-15 colon, 11.7%; in the test with HT29 colon, 5.45% (active); in the test with SNB-75 CNS, 11.9%. Besides, the growth was 32.7% in the test on SNB-19 CNS; 14.8% in the test on U251 CNS; -32.4% (active) in the test on SK-MEL-5 melanoma; 48.2% with UACC-62 melanoma; 15.8% with LOX IMVI melanoma; 61.8% with SK-MEL-28 melanoma. In addition, the growth with SK-MEL-2 melanoma is 31.6%.
On to `COc1ccc(S(=O)(=O)N(Cc2ccc3c(n2)C=CC(C)(C)O3)C2CCC2)cc1OC`, for which the growth in the test on K-562 leukemia is 7.07% (active); with MALME-3M melanoma, -36.9% (active); with MDA-MB-231 breast, 3.21% (active); in the test with RXF 393 renal it was -20.2% (active); in the test with SF-268 CNS, -9.29% (active); in the test on SF-295 CNS, -43.3% (active). Besides, the growth with SF-539 CNS was 0.455% (active); in the test on UACC-257 melanoma, -13.9% (active); with M14 melanoma it was -59.1% (active); in the test with HCT-15 colon it was 13.5%; in the test with HT29 colon it was 3.8% (active); in the test on SNB-75 CNS, -12.5% (active). Also, the growth was 8.75% (active) in the test on SNB-19 CNS; 0.365% (active) in the test on U251 CNS; -3.05% (active) with PC-3 prostate; -14.7% (active) with UACC-62 melanoma; -40.6% (active) in the test on LOX IMVI melanoma; -18.8% (active) in the test on SK-MEL-28 melanoma. For the same molecule, the growth in the test with SK-MEL-2 melanoma is -37.5% (active).
Regarding `O=c1oc2ccc(F)cc2c(=O)n1-c1ccc(F)cc1F`, the growth is 15.7% in the test with K-562 leukemia; -6.02% (active) in the test with MALME-3M melanoma; 51.1% with MDA-MB-231 breast; 33.5% in the test with RXF 393 renal; 15% in the test with SF-268 CNS; 37.9% with SF-295 CNS. In addition, the growth with SF-539 CNS is 18.5%; with UACC-257 melanoma, 17.5%; in the test with M14 melanoma, 29%; in the test with HCT-15 colon it was 23.3%; with HT29 colon, 97.1%; with SNB-75 CNS it was 2.33% (active). Besides, the growth is 38.1% in the test with SNB-19 CNS; 13.6% in the test on U251 CNS; 16.1% in the test with PC-3 prostate; 14.2% in the test with LOX IMVI melanoma; 23% with SK-MEL-28 melanoma; -11.8% (active) in the test on SK-MEL-2 melanoma.
In the case of `O=c1oc2ccc(Br)cc2c(=O)n1-c1ccc(F)cc1F`, the growth was 9.74% (active) in the test with K-562 leukemia; -22.5% (active) with MALME-3M melanoma; 14.1% in the test with MDA-MB-231 breast; 3.17% (active) in the test on RXF 393 renal; 12.7% in the test on SF-268 CNS; -11.1% (active) with SF-295 CNS. Further, the growth in the test with SF-539 CNS is 10.7%; with UACC-257 melanoma, -8.2% (active); with M14 melanoma, 12%; in the test with HCT-15 colon, 13.6%; with HT29 colon, 97.7%; in the test on SNB-75 CNS, -12.1% (active). The growth in the test with SNB-19 CNS was 12.5%; with U251 CNS, 7.07% (active); in the test on PC-3 prostate, 0.771% (active); with UACC-62 melanoma, -0.768% (active); in the test on LOX IMVI melanoma it was 12.6%; in the test with SK-MEL-28 melanoma, 20.3%. Further, the growth with SK-MEL-2 melanoma was -16.1% (active).
In the case of `CN(C)/C=C1\SC(=Nc2ccc(Cl)cc2)NC1=O`, the growth with K-562 leukemia is 101%; in the test with MALME-3M melanoma it was 103%; with MDA-MB-231 breast, 92.7%; in the test on RXF 393 renal, 100%; in the test with SF-268 CNS, 101%; in the test on SF-295 CNS, 101%. Further, the growth in the test with SF-539 CNS was 96%; in the test with UACC-257 melanoma, 101%; with M14 melanoma, 109%; in the test on HCT-15 colon, 103%; with HT29 colon, 110%; with SNB-75 CNS, 96.4%. Further, the growth in the test with SNB-19 CNS was 102%; in the test on U251 CNS it was 99.7%; in the test on SK-MEL-5 melanoma it was 97%; in the test with UACC-62 melanoma, 95.2%; with LOX IMVI melanoma, 101%; in the test on SK-MEL-28 melanoma it was 101%. In the test on SK-MEL-2 melanoma, the growth was 104%.
